# Experimental data reported in PubChem BioAssay AID1159580 (chemical genetic matrix, 2015).
# In all, about 5,500 compounds went through this assay and about 2,000 (36%) were called active. Inconclusive results (about 18%) are left out. This is one part of the list. A number with no mark means an inactive call. Cut-off read from the data, not from the text of the source: active = normalized growth mostly below about 0.91 (no sharp cut-off); inconclusive = no clear call, values can overlap the other calls; inactive = mostly above about 0.92.
# Experiment: chemical genetic growth profiling, strain panel (AID 1159580);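 note: tested at 20 µM; growth read once vehicle control cultures reached saturation at 30 °C; 1 = growth at the plate median or of vehicle wells; lower values mean less growth of the strain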
# Settings: growth OD
# [1] = S. cerevisiae deletion strains, locus YAL013W, strain DEP1, active compounds read low
# [2] = S. cerevisiae deletion strains, locus YBR229C, strain ROT2, active compounds read low
# [3] = S. cerevisiae deletion strains, locus YCL061C, strain MRC1, active compounds read low
# [4] = S. cerevisiae deletion strains, locus YDL101C, strain DUN1, active compounds read low
# [5] = S. cerevisiae deletion strains, locus YDR150W, strain NUM1, active compounds read low
# [6] = S. cerevisiae deletion strains, locus YEL061C, strain CIN8, active compounds read low
# [7] = S. cerevisiae deletion strains, locus YGR078C, strain PAC10, active compounds read low
# [8] = S. cerevisiae deletion strains, locus YGR229C, strain SMI1, active compounds read low
# [9] = S. cerevisiae deletion strains, locus YHR030C, strain SLT2, active compounds read low
# [10] = S. cerevisiae deletion strains, locus YHR087W, strain rtc3, active compounds read low
# [11] = S. cerevisiae deletion strains, locus YJL187C, strain SWE1, active compounds read low
# [12] = S. cerevisiae deletion strains, locus YJR043C, strain POL32, active compounds read low
# [13] = S. cerevisiae deletion strains, locus YJR075W, strain HOC1, active compounds read low
# [14] = S. cerevisiae deletion strains, locus YKL190W, strain CNB1, active compounds read low
# [15] = S. cerevisiae deletion strains, locus YLR039C, strain RIC1, active compounds read low
# [16] = S. cerevisiae deletion strains, locus YLR058C, strain SHM2 (second series), active compounds read low
# [17] = S. cerevisiae deletion strains, locus YLR085C, strain ARP6, active compounds read low
# [18] = S. cerevisiae deletion strains, locus YLR262C, strain YPT6, active compounds read low
# [19] = S. cerevisiae deletion strains, locus YML094W, strain GIM5, active compounds read low
# [20] = S. cerevisiae deletion strains, locus YMR219W, strain ESC1, active compounds read low
# [21] = S. cerevisiae deletion strains, locus YMR263W, strain SAP30, active compounds read low
# [22] = S. cerevisiae deletion strains, locus YNL128W, strain TEP1, active compounds read low
# [23] = S. cerevisiae deletion strains, locus YNL153C, strain GIM3, active compounds read low
# [24] = S. cerevisiae deletion strains, locus YNL298W, strain CLA4 (second series), active compounds read low
# [25] = S. cerevisiae deletion strains, locus YNL322C, strain KRE1, active compounds read low
# [26] = S. cerevisiae deletion strains, locus YNR030W, strain Alg12, active compounds read low
# [27] = S. cerevisiae deletion strains, locus YPL055C, strain LGE1, active compounds read low
# [28] = S. cerevisiae deletion strains, locus YPL241C, strain CIN2, active compounds read low
# [29] = S. cerevisiae deletion strains, locus YPR135W, strain CTF4, active compounds read low
# [30] = S. cerevisiae strains, strain wild type, active compounds read low
structure (smiles),measurement,setting,value
C=C1SC(=Nc2cccc(OC)c2)N(C(=O)C(c2ccccc2)C2CCCC2)C1(C)C (centres undefined),normalized growth,[1],1.01
same,normalized growth,[2],0.971
same,normalized growth,[3],1.01
same,normalized growth,[4],1.06
same,normalized growth,[5],1.02
same,normalized growth,[6],0.963
same,normalized growth,[7],1.01
same,normalized growth,[8],0.983
same,normalized growth,[9],1.03
same,normalized growth,[10],0.957
same,normalized growth,[11],0.999
same,normalized growth,[12],1.01
same,normalized growth,[13],1.02
same,normalized growth,[14],0.977
same,normalized growth,[15],0.922
same,normalized growth,[16],0.979
same,normalized growth,[17],1.02
same,normalized growth,[18],0.919
same,normalized growth,[19],1
same,normalized growth,[20],1
same,normalized growth,[21],1.02
same,normalized growth,[22],0.97
same,normalized growth,[23],1.03
same,normalized growth,[24],1.01
same,normalized growth,[25],0.984
same,normalized growth,[26],1.02
same,normalized growth,[27],0.997
same,normalized growth,[28],1.07
same,normalized growth,[29],1.03
same,normalized growth,[30],0.95
CC(C)(C)c1ccc(-c2n[nH]c(=S)n2-c2cccc(C(F)(F)F)c2)cc1,normalized growth,[1],0.993
same,normalized growth,[2],1.01
same,normalized growth,[4],0.995
same,normalized growth,[5],1.01
same,normalized growth,[6],0.972
same,normalized growth,[7],0.977
same,normalized growth,[9],0.966
same,normalized growth,[10],1
same,normalized growth,[11],1.22 [resistant] (active)
same,normalized growth,[12],1.01
same,normalized growth,[13],1.24 [resistant] (active)
same,normalized growth,[14],1.01
same,normalized growth,[15],0.744 (active)
same,normalized growth,[16],1.03
same,normalized growth,[17],1.06
same,normalized growth,[18],0.884
same,normalized growth,[19],0.978
same,normalized growth,[20],1.01
same,normalized growth,[21],1
same,normalized growth,[23],1.03
same,normalized growth,[24],0.958
same,normalized growth,[25],1.01
same,normalized growth,[26],0.964
same,normalized growth,[27],0.949
same,normalized growth,[28],0.949
same,normalized growth,[29],0.829
COc1ccc(-c2n[nH]c(=S)n2-c2cccc(OC)c2)cc1,normalized growth,[1],0.987
same,normalized growth,[2],0.994
same,normalized growth,[3],0.977
same,normalized growth,[4],0.969
same,normalized growth,"S. cerevisiae deletion strains, locus YDL134C, strain PPH21, active compounds read low",0.979
same,normalized growth,[5],0.977
same,normalized growth,[6],1.01
same,normalized growth,[7],0.956
same,normalized growth,[9],1.02
same,normalized growth,[10],1.02
same,normalized growth,[11],0.993
same,normalized growth,[12],0.979
same,normalized growth,[13],0.967
same,normalized growth,[15],0.944
same,normalized growth,[16],0.989
same,normalized growth,[17],0.954
same,normalized growth,[18],1
same,normalized growth,[19],1
same,normalized growth,[20],0.986
same,normalized growth,[21],1
same,normalized growth,[22],0.989
same,normalized growth,[23],0.983
same,normalized growth,[24],0.957
same,normalized growth,[25],0.978
same,normalized growth,[26],0.966
same,normalized growth,[27],0.994
same,normalized growth,[28],0.967
same,normalized growth,[29],0.904
O=C(CSCc1c(F)cccc1Cl)Nc1ccc(F)c(Cl)c1,normalized growth,[1],0.883 (active)
same,normalized growth,[2],0.834 (active)
same,normalized growth,[3],0.869 (active)
same,normalized growth,[4],0.956
same,normalized growth,[5],0.83
same,normalized growth,[6],0.881 (active)
same,normalized growth,[7],0.872 (active)
same,normalized growth,[8],0.913 (active)
same,normalized growth,[9],0.194 (active)
same,normalized growth,[10],0.811 (active)
same,normalized growth,[11],0.875 (active)
same,normalized growth,[12],0.909 (active)
same,normalized growth,[13],0.794 (active)
same,normalized growth,[14],0.802 (active)
same,normalized growth,[15],0.607 (active)
same,normalized growth,[16],0.908 (active)
same,normalized growth,[17],0.561 (active)
same,normalized growth,[18],0.595 (active)
same,normalized growth,[19],0.826 (active)
same,normalized growth,[20],0.891 (active)
same,normalized growth,[22],0.928
same,normalized growth,[23],0.935
same,normalized growth,[24],0.773 (active)
same,normalized growth,[25],0.946
same,normalized growth,[26],0.752 (active)
same,normalized growth,"S. cerevisiae deletion strains, locus YOL006C, strain TOP1, active compounds read low",0.953
same,normalized growth,[27],0.75 (active)
same,normalized growth,[28],0.781 (active)
same,normalized growth,[29],0.441 (active)
same,normalized growth,[30],0.87 (active)
